# Compounds with a hit are over-represented: about 2.5% of the library has one in this group of screens.
# ANO1 block – blocks the mouse calcium-activated chloride channel TMEM16A. Q8BHY3. HEK293 TMEM16A/YFP iodide influx fluorescence, ionomycin. normalized B-score (activity score, 25-100; higher = stronger inhibition) at 10 µM. 1.2% of 310,000 active. AID 588511;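 active means ratio plate-corrected score three or more library SD toward inhibition, starting fluorescence score within five deviations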;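 further: score derived from kinetic fluorescence span divided by baseline fluorescence per well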
# PKA-R1A activ – PKA-R1A complex activation. P00514+P68181. PKA-R1A dissociation, Cy5-IP20 fluorescence polarization; scaled: DMSO 0%, 113 µM cGMP 100%. activation, % at 11.4 µM. 0.083% of 340,000 active. AID 504707;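 active means percent activation above the mean of all tested compounds plus 3 SD, cut at about 19% in these data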;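 further: higher means more PKAc released from R1A so a rise in polarization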
# CHT inh – human CHT choline transport inhibition. Q9GZV3. CHT-expressing cells, membrane potential dye, choline response; stronger effect = lower value. B-score at 10 µM. 0.86% of 310,000 active. AID 488975;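 active means B-score over 3 SD under the library average, and starting fluorescence ratio not unusually high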;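 further: choline stimulus applied at its EC90 after an EC20 pre-addition; B-score computed on integrated fluorescence ratio after choline addition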
# Target sequence (Q9GZV3 whole entry, looked up): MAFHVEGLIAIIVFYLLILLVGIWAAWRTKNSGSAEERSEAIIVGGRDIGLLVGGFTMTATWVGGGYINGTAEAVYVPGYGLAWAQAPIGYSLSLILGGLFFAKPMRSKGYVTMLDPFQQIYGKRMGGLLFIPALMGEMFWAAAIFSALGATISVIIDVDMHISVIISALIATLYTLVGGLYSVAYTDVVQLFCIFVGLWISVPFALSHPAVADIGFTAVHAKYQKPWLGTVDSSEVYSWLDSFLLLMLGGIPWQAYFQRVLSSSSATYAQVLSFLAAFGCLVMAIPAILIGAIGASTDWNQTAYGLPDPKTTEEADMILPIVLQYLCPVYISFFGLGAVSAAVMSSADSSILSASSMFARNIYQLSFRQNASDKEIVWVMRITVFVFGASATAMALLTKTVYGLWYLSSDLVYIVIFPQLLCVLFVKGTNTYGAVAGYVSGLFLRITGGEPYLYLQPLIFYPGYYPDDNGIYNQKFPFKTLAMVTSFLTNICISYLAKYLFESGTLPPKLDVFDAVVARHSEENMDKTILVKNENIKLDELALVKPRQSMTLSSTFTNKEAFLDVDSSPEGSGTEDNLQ
# PKA-R2B act – PKA-R2B complex activation | P22694+P31323 | PKA-R2B holoenzyme dissociation, Cy5-IP20 fluorescence polarization; R2B truncated from residue 108, S112A mutant; 0% DMSO only, 100% 113 µM cGMP | activation, % at 11.4 µM | 0.079% of 340,000 active | AID 504700;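 active means activation above a cutoff set at the mean over all compounds plus 3 SD, cut at about 18% in these data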;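 further: higher means more holoenzyme dissociation and a rise in polarization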
# CHT allo act – allosterically activates the human high affinity choline transporter | Q9GZV3 | CHT-expressing cells, membrane potential dye, choline EC20; stronger effect = higher value; LV-AA mutant CHT in HEK293 cells | B-score at 10 µM | 0.49% of 310,000 active;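 active means initial fluorescence not abnormally high and integrated response B-score, plate-corrected, over 3 SD above library mean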
# TMEM16A act – activators or potentiators of mouse TMEM16A chloride channel. HEK293 TMEM16A/YFP-H148Q/I152L, iodide quench fluorescence; stronger effect = lower value. B-score at 10 µM. Q8BHY3. 0.3% of 340,000 active. AID 623877;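 active means fluorescence-ratio B-score plate-corrected deviation score at least 3 library SD below zero, with starting fluorescence score within 5 deviations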;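 further: channel opened by trigger with iodide after compound preincubation; score built on the fluorescence ratio of max minus min over baseline; more negative score means more quench and so TMEM16A activation or potentiation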
# R1A FP artifact – fluorescence polarization artifact in PKA-R1A activator counter-screen. Cy5-IP20 peptide alone, fluorescence polarization artifact counterscreen. shares compounds with PKA-R1A activ. 7% of 280 active. AID 504799. activation, % at 11.4 µM;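 active means mean activation over triplicate runs exceeds the adjusted cutoff derived for the parent primary screen, cut at about 19% in these data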;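 further: no PKA protein present so any polarization rise reflects compound interference; 0% = tracer peptide mix alone and 100% = mix with added PKA catalytic subunit; higher means stronger polarization artifact and likely false positive in parent screen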
# PKA-R1A confirm – PKA-R1A complex activation, confirmation; shares compounds with PKA-R1A activ; Cy5-IP20 fluorescence polarization, PKA-R1A holoenzyme dissociation; activation, % at 11.4 µM; 9% of 280 active; AID 504800;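 active means mean activation over replicate wells exceeds the adjusted hit threshold taken from the earlier primary screen, cut at about 20% in these data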;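 further: 0% = holoenzyme mix with DMSO only and 100% = cGMP-activated control wells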
# * marks the source's active call; other numbers are inactive results; i = inactive; / = no result shown.
SMILES,ANO1 block,PKA-R1A activ,CHT inh,PKA-R2B act,CHT allo act,TMEM16A act,R1A FP artifact,PKA-R1A confirm
CC(=O)c1ccc(N2C(=NC(=O)CCc3ccccc3)SC3CS(=O)(=O)CC32)cc1 (configuration not stated),i,-3.5,i,-10.8,i,i,/,/
COc1ccc(Nc2cc(C)nc3ncnn23)cc1Cl,i,22.3*,i,0.4,i,i,2.4,-3.5
CCN1CCCC1Cn1cnc2c([nH]c3ccc(Cl)cc32)c1=O (configuration not stated),i,4.6,i,-6.6,i,i,/,/
O=C(O)c1ccc(N=Nc2c(O)[nH]c3cc(Cl)ccc23)cc1,i,4.5,i,-9.9,i,i,/,/
CC(=O)Nc1nc(C2COc3ccccc3O2)cs1 (configuration not stated),i,-6.0,i,6.3,i,i,/,/
Cc1ccc(NC2CCCN(C(=O)CCn3nccc3C)C2)cc1C (configuration not stated),i,-7.6,i,-10.8,i,i,/,/
CCOC(=O)C1CCN(CC(C)(C)NS(=O)(=O)c2ccccc2)CC1,i,20.7*,i,6.7,i,i,-0.4,-3.5
Cc1nc(-c2ccccc2)sc1C1(C)CC(c2ccc(OC(F)(F)F)cc2)=NO1 (configuration not stated),i,18.8*,i,3.9,i,i,0.4,-2.5
Cc1[nH]c(=O)[nH]c(=O)c1S(=O)(=O)Nc1ccc(S(N)(=O)=O)cc1,i,19.8*,i,4.1,i,i,0.2,4.8
Cc1ccc(S(=O)(=O)N2CCN(c3ncnc4scc(-c5ccc(F)cc5)c34)CC2)cc1,i,-8.6,i,-0.4,i,i,/,/
CCOC(=O)C(=O)Nc1ccccc1C(=O)OC,i,-2.0,i,-6.0,i,i,/,/
Cc1ccc(OCc2ccc(C(=O)Nc3ccc(S(N)(=O)=O)cc3)o2)cc1,i,-9.7,i,-3.5,i,i,/,/
Cc1cccn2c(CN[C@@H]3CCCC[C@H]3c3ccccc3)c(C(=O)N3CCOCC3)nc12,i,19.0*,i,3.9,i,i,7.3,4.3
COc1ccc(C)cc1NC(=O)CO/N=C(\N)CC(=O)Nc1ccccc1OC,/,19.9*,/,4.3,/,i,2.6,0.6
Cn1cccc1CC(=O)N/N=C/c1ccc(Cl)c([N+](=O)[O-])c1,i,/,i,/,i,i,/,/
Cc1ccccc1NCC(=O)Nc1cc(S(=O)(=O)N2CCCCC2)ccc1C,/,4.6,/,0.5,/,i,/,/
Cc1ccc(S(=O)(=O)NCCn2cnc([N+](=O)[O-])n2)cc1,i,21.3*,i,-1.8,i,i,5.2,1.0
C/C(=N\NC(=O)c1ccoc1C)c1ccc(Cl)s1,i,19.6*,i,-3.9,i,i,2.1,5.4
CC(Oc1cccc([N+](=O)[O-])c1)C(=O)NCCC1=CCCCC1 (configuration not stated),/,5.7,/,3.9,/,i,/,/
COc1ccc(C)cc1N(C(=O)c1ccco1)C(C(=O)NC1CCCC1)c1ccc(N2CCOCC2)cc1 (configuration not stated),i,-5.5,i,3.9,i,i,/,/
CC(C)(CNC(=O)c1cccc(F)c1)CNC(=O)c1cccc(F)c1,i,6.9,i,-14.9,i,i,/,/
O=C(CCNS(=O)(=O)c1ccccc1)NNC(=O)C1COc2ccccc2O1 (configuration not stated),i,-3.0,i,-13.4,i,i,/,/
CCOc1ccc(NC(=O)CN(C)C(=O)CCNC(=O)c2ccco2)cc1OCC,/,18.7*,/,11.6,/,i,0.2,0.8
COc1ccc(C(=O)C[n+]2cccc3cc(C)ccc32)cc1,i,18.7*,i,1.1,i,i,8.8,5.2
CCCC1=NN(c2ccc([N+](=O)[O-])cc2)C(=O)/C1=C/N(C)C,i,19.1*,i,1.6,i,i,1.7,0.4
SMILES,ANO1 block,PKA-R1A activ,CHT inh,PKA-R2B act,CHT allo act,TMEM16A act,R1A FP artifact,PKA-R1A confirm
O=C(O)c1nn(CC(=O)N2CCC(Cc3ccccc3)CC2)c(=O)c2ccccc12,i,20.7*,i,-5.0,i,i,1.5,2.8
COc1ccc(C2C(C#N)=C(N)OC(C(C)(C)C)=C2C#N)cc1OC (configuration not stated),i,19.9*,i,-12.3,i,i,4.2,1.7
Cc1ccc(C(=O)CSc2cc(C)nc(SCC(=O)c3ccccc3)n2)cc1,i,-10.8,i,-2.2,i,i,/,/
COc1ccc(CN2CCN(CCC(C)C)C(CCO)C2)cc1Cn1cccn1 (configuration not stated),i,7.4,i,1.0,i,i,/,/
CCc1ccc(NC(=O)CSc2nnc(-c3ccccn3)n2C)cc1,i,19.1*,i,2.1,i,i,6.3,4.1
Cc1cc(NC(=O)COC(=O)CNC(=O)c2cccs2)c([N+](=O)[O-])cc1C,i,-9.0,i,-11.9,i,i,/,/
COc1ccccc1Oc1coc2cc(OCC(N)=O)ccc2c1=O,i,19.2*,i,-3.6,i,i,0.7,3.8
CCOC(=O)N1CCc2c(sc3ncn(C)c(=O)c23)C1,i,19.1*,i,-0.2,i,i,-3.9,0.1
CCCCNC(=O)c1cn(CC)c2ccc(S(=O)(=O)N3CCCC3)cc2c1=O,i,-4.7,i,5.0,i,i,/,/
CCc1cc(C(=O)OC)c(NC(=O)CC2NCCNC2=O)s1 (configuration not stated),i,24.6*,i,7.2,i,i,5.2,3.0
COc1cc(OC)cc(-c2nc(-c3ccccc3OC)no2)c1,i,19.1*,i,11.7,i,i,3.2,5.2
C=CCn1c(-c2ccc(S(=O)(=O)N3CCOCC3)cc2)csc1=Nc1ccccc1,i,3.2,i,5.1,i,i,/,/
COc1ccc(C2(c3ccc(OC)cc3)NC(=O)NC2=O)cc1,i,1.5,i,-3.3,i,i,/,/
Cc1ccc(S(=O)(=O)N2CCC(C(=O)N3Cc4ccccc4C3)CC2)cc1,i,-2.7,i,-11.6,i,i,/,/
COc1ccc(C(=O)Nc2c3c(nn2-c2ccc(Cl)cc2)CS(=O)(=O)C3)cc1,i,19.9*,i,-7.9,i,i,0.1,-0.2
CCN1C(=O)/C(=C/N(C)C)c2ccccc21,i,19.1*,i,5.9,i,i,1.2,5.0

# Compound activity from PubChem.
